Screening results deposited in PubChem BioAssay by National Center for Advancing Translational Sciences (NCATS).
In the library only some 0.92% were active in any assay of this set; here they are far more common.
RECQ1 helicase – qHTS Assay for Inhibitors of RecQ-Like Dna Helicase 1 (RECQ1); RECQ1 DNA unwinding, red fluorescence kinetic read; 0.54% of 240,000 active; Potency, µM (doses to about 57.3 µM), inactives show at the top dose activity, negative = inhibition, most hits filed as inhibitors; ATP-dependent DNA helicase Q1 (Homo sapiens), P46063; AID 2549, 2010;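 also: plate controls were vehicle for no effect and no enzyme for full effect; nearly all actives have a fitted effect of over 30% in size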
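50 nM RECQ1T1 preincubated 15 min with compound in Tris pH 8.0 buffer with MgCl2, DTT, Tween-20 and 2.5 ug/ml poly(dI-dC); started with 200 nM TAMRA/BHQ-2 forked duplex and 2 mM ATP. Unwinding read as fluorescence (525/598 nm), two reads 2 h apart.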
BLM inh – qHTS Assay for Inhibitors of Bloom's syndrome helicase (BLM) | 0.2% of 350,000 active | Potency, µM (doses to about 56.1 µM), for inactives: top-dose activity change, negative = inhibition, most hits filed as inhibitors | RecQ-like DNA helicase BLM (Homo sapiens), P54132 | recombinant BLM DNA unwinding, fluorescence dequenching;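 also: plate controls were vehicle for no effect and no enzyme for full effect; nearly all actives have a fitted effect of over 35% in size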
Target sequence (P54132 whole entry, looked up): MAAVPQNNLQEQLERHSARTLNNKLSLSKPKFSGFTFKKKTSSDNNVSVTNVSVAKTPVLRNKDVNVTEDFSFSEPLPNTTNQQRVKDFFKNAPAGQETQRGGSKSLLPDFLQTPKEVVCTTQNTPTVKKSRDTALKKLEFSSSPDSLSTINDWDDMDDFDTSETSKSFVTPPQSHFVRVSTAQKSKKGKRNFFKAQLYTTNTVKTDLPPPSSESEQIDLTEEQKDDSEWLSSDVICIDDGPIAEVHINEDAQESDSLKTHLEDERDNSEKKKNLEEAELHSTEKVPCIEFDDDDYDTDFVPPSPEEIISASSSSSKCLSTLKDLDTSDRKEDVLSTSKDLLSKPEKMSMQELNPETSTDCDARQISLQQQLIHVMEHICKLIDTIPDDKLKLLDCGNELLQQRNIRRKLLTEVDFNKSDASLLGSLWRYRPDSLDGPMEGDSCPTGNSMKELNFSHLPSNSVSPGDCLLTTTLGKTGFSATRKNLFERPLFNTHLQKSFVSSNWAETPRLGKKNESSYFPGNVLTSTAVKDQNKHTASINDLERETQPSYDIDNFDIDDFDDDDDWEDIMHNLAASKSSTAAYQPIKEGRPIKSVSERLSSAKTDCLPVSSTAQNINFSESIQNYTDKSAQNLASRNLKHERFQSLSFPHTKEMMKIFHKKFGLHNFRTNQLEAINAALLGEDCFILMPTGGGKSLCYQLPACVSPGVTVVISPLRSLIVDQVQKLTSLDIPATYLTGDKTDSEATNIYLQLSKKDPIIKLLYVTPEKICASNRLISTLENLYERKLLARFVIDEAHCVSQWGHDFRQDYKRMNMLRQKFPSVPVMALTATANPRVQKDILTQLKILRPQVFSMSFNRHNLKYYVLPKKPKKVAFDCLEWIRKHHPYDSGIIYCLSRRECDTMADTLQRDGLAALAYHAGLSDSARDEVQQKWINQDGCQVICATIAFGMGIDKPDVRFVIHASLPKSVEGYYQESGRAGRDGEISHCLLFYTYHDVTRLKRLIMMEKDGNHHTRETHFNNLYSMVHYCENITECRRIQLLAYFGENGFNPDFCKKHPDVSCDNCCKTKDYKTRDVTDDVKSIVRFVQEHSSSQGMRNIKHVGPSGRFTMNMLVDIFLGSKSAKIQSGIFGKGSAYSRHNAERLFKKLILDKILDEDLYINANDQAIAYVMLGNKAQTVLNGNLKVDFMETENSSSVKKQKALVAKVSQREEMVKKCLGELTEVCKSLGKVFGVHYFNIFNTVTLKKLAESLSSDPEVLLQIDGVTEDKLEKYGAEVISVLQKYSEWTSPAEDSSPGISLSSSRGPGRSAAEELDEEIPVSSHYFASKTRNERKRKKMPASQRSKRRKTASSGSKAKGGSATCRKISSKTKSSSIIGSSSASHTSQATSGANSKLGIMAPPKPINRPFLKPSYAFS
FEN1 inhibitor – qHTS Assay for the Inhibitors of Human Flap endonuclease 1 (FEN1) | 0.35% of 390,000 active | P39748 | Potency, µM (top dose mostly 114 µM), for inactives: at the highest dose activity change, negative = inhibition, usual class: inhibitors | Recombinant FEN1 flap cleavage, fluorescence, 15 min | AID 588795, 2011; also: nearly all actives have a fitted effect of over 65% in size
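Steps: FEN1 (10 nM) dispensed; compound added by pin tool; 15 min at room temperature; substrate added to 50 nM final; reads at 0 min and 15 min; data normalized and fitted (four-parameter Hill).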
TDP1 block – qHTS Assay for Inhibitors of Tyrosyl-DNA Phosphodiesterase (TDP1); recombinant TDP1, AlphaScreen DNA substrate cleavage; 0.28% of 350,000 active; Potency, µM (highest dose often 130 µM), inactives show at the top dose activity change, negative = inhibition, actives largely listed as inhibitors; AID 485290, 2010; also: nearly all actives have a fitted effect of over 40% in size
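Compounds were preincubated with Tdp1 (1 nM final) for 15 min at room temperature before substrate (15 nM final) started a 5 min reaction; beads (10 ug/ml final) were then added for 10 min before AlphaScreen detection.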
APEX1 inh – qHTS Assay for Inhibitors of the Human Apurinic/apyrimidinic Endonuclease 1 (APE1) | recombinant APE1, TAMRA/BHQ-2 abasic DNA cleavage fluorescence | Potency, µM (top dose mostly 65.8 µM), inactives show at the top dose activity change, negative = inhibition, most hits filed as inhibitors | DNA repair nuclease/redox regulator APEX1 (Homo sapiens), P27695 | AID 2517, 2012 | 0.35% of 350,000 active;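 also: plate controls were vehicle for no effect and reference inhibitor for full effect; nearly all actives have a fitted effect of over 55% in size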
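Kinetic fluorescence read (525 ex/598 em nm, three reads 60 s apart) of AP-site incision; signal = third minus first read. Enzyme 0.75 nM, dual-labelled THF duplex 50 nM, compound preincubation 15 min RT.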
The depositor's hits bear a star; i = inactive; ? = inconclusive; nt = no result shown; [ ] = dose if it differs, or a comment. Calls follow the shape of the dose curve; as a rule, active = well fitted curve in the direction sought with a large enough effect; inconclusive = small, poorly fitted or top-dose-only effect, or another doubt; inactive = no such curve, though single readings can be large; an effect the other way counts as inactive or inconclusive. Unless noted, % is scaled to controls: 0 for no effect and ±100 for the full control effect; potency is read from the fitted curve at half-maximal effect.

SMILES	RECQ1 helicase	BLM inh	FEN1 inhibitor	TDP1 block	APEX1 inh
CC(CN1CCCCC1)OC(=O)COc1ccc(Cl)cc1 (configuration not stated)	nt	3%	12%	nt	-7%
COc1cc(/C=C2\C(=O)N(CCC#N)N=C2C)ccc1OCC(=O)Nc1ccccc1	4%	-1%	?	10%	-4%
COc1cc(/C=C/c2ccc3ccccc3[n+]2C)cc(OC)c1OC	nt	nt	-8%	nt	nt
O=C(CCS(=O)(=O)c1ccccc1Cl)NCc1ccc(F)cc1	-3%	0%	-3%	0%	7%
CCN(Cc1cccc(S(=O)(=O)O)c1)c1ccc(C(=C2C=CC(=[N+](CC)Cc3cccc(S(=O)(=O)O)c3)C=C2)c2ccccc2S(=O)(=O)[O-])cc1	nt	nt	32µM*	nt	nt
O=C(Nc1scc(-c2ccc(F)cc2)c1C(=O)O)c1ccco1	i	1%	14%	-2%	-1%
COc1ccc(Nc2nc(Nc3ccc(OC)cc3OC)nc(N3CCOCC3)n2)c(OC)c1	nt	-16%	-13%	nt	nt
Cc1cc2c(s1)c1cnn(Cc3ccc(Cl)cc3)c(=O)c1n2C	nt	nt	nt	35µM*	nt
Cc1ccccc1-n1sc2cc(F)ccc2c1=O	-2%	1%	79µM*	10%	0%
COc1ccc(NC(=O)CCCc2nnc3n(CCC(C)C)c(=O)c4sccc4n23)cc1Cl	nt	-5%	6%	5%	nt
C[n+]1ccc(C(c2c[nH]c3ccccc23)c2cc[n+](C)c3ccccc23)c2ccccc21	nt	nt	18µM*	nt	nt
O=c1c(-c2ccc(O)cc2)coc2cc(O)cc(O)c12	-6%	2%	24%[57.1 µM]	6%	-1%
Cn1c2cc(Br)sc2c2cnn(Cc3ccc(F)cc3F)c(=O)c21	nt	nt	-23%	2%	-6%
COc1ccc2sc(N(Cc3cccnc3)C(=O)C3CCCCC3)nc2c1	nt	-9%	?	3%	nt
CNC1C(O)C(OC2C(N)CC(N)C(OC3OC(CN)=CCC3N)C2O)OCC1(C)O (configuration not stated)	nt	3%	nt	nt	nt
O=C(O)C1OC(Oc2c(-c3ccc(O)c(O)c3)oc3cc(O)cc(O)c3c2=O)C(O)C(O)C1O (configuration not stated)	-21%	1%	11µM*	-14%	7.1µM*
Cc1ccc(C)c(S(=O)(=O)Nc2cc(SCC(=O)O)c(O)c3ccccc23)c1	0%	16µM*	56µM*	5%	-12%
CC(C)(C)n1ncc2c(=O)n(Cc3cccc(F)c3)cnc21	nt	nt	14%	nt	1%
COc1ccc2c(c1)c1c(c(=O)n(-c3ccccc3C)c(=O)n1CC(N)=O)n2C	nt	-5%	18%	0%	nt
Oc1ccc(/C=N/Nc2ccnc3cc(Cl)ccc23)c(O)c1O	nt	-26%	45µM*	12%	-10%
CC(=O)NC1C(=O)N(CCN2CCOCC2)c2ccc(Br)cc21 (configuration not stated)	nt	-11%	?	nt	?
Cc1ccc(NC(=O)CSc2nc(-c3ccco3)nc3cc(=O)[nH]n23)c(Cl)c1	nt	-5%	-21%	50µM*	-1%
CC1CN(S(=O)(=O)c2ccc(C(=O)Nc3nccs3)cc2)CC(C)O1 (configuration not stated)	1%	0%	18%	1%	5%
O=c1[nH]c2ccc(S(=O)(=O)N3CCN(S(=O)(=O)c4ccc5c(c4)OCCO5)CC3)cc2[nH]c1=O	nt	nt	nt	50µM*	nt
N#Cc1c(NC(=O)COC(=O)c2ccc(O)cc2O)sc2c1CCC2	nt	nt	-12%	22µM*	12µM*
O=C(OC1CCOC1=O)c1ccc(Cl)c(S(=O)(=O)N2CCOCC2)c1 (configuration not stated)	nt	nt	15%	28µM*	?
O=C(O)c1ccc(Cn2nnc3sc4c(c3c2=O)CCCC4)cc1	-18%	-5%	-19%	50µM*	-12%
COc1cc2c(NC3CCN(C)CC3)nc(N3CCCN(C)CC3)nc2cc1OCCCCCCN(C)C	nt	nt	22µM*	nt	nt
